Activity calls are given as the source filed them.
Key:
[1] = tested on: Human papillomavirus type 1a protein E7 (residues 44-93); experiment: HPV1a E7 fragment binders on microarrays, primary screen, biochemical, small-molecule microarray, residues 44-93, 635 nm fluorescence (AID 1108); details: small-molecule microarray binding, fluorescence 635 nm; higher = more signal;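 further: E7 fragment applied at 1 µg/mL in TBST for 1 h at 4 C; score combines spot fluorescence with its signal to noise ratio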
[2] = modulators of HCV replicon luciferase signal, primary screen, HCV replication inhibitor project, Huh7 cells, luciferase reporter (AID 1109); details: 48 h, higher = more signal;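 further: huh7 hepatoma cells harbouring a luciferase neomycin HCV replicon reporter; luciferase luminescence as measure of HCV replicon replication; test concentration not given here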
[3] = target: Left-right determination factor 2 (Homo sapiens) (UniProt O00292); experiment: LEFTY2 binders on small-molecule microarrays, primary screen, biochemical, small-molecule microarray, 635 nm fluorescence scan (AID 1110); details: LEFTY2 binding, higher = more signal
Chain of Left-right determination factor 2 (Homo sapiens) (O00292 whole entry, looked up): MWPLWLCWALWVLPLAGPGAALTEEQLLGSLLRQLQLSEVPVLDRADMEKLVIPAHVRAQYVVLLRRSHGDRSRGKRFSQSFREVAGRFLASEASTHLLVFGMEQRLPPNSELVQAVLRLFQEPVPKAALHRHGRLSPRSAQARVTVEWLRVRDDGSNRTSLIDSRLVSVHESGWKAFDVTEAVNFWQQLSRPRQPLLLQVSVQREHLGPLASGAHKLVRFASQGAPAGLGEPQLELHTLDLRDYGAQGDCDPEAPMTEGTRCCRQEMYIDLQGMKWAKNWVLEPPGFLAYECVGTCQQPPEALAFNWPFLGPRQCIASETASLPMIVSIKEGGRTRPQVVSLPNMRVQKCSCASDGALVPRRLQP

[4] = target: Calmodulin-1 (Homo sapiens) (UniProt P0DP23); experiment: CALM1 binders on microarrays, EGTA buffer, profiling panel, biochemical, small-molecule microarray, Cy5-labelled CALM1 (AID 1111); details: Cy5-CALM1 binding fluorescence, higher = more signal;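 further: labelled calmodulin applied in Tris saline Tween buffer holding calcium plus EGTA and DTT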
[5] = target: Calmodulin-1 (Homo sapiens) (UniProt P0DP23); experiment: calcium-bound CALM1 binders on microarrays, profiling panel, artefact control for SMM control-protein annotation, biochemical, small-molecule microarray, Cy5-labelled CALM1, plus calcium (AID 1112); details: Cy5-CALM1 binding fluorescence, higher = more signal;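 further: score merges spot fluorescence with signal to noise from triplicate slides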
[6] = small-molecule microarray binders of probe aWnt5a, primary screen, biochemical, biotinylated probe, 635/667 nm fluorescence (AID 1113); details: higher = more signal;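 further: score merges 667 nm fluorescence intensity with signal-to-noise per printed feature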
[7] = small-molecule microarray binders of probe aShh, primary screen, biochemical, biotinylated probe, 635/667 nm fluorescence (AID 1114); details: higher = more signal;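 further: probe is biotin-labelled aShh protein from a stem cell growth factor screen; measures binding of labelled protein to compounds printed on the slide; score merges feature fluorescence at 667 nm with signal-to-noise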
[8] = small-molecule microarray binders of probe aNog, primary screen, biochemical, biotinylated probe, 635/667 nm fluorescence (AID 1115); details: higher = more signal;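 further: probe is biotinylated aNog protein used at 0.15 µg/mL for 1 h at 4 C; z-score combines 667 nm fluorescence of each spot with its signal to noise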
[9] = target: Torsin-1A-interacting protein 1 (Homo sapiens) (UniProt Q5JTV8); experiment: LAP1 binders from COS7 cell lysate, primary screen, small-molecule microarray, 635/667 nm fluorescence (AID 1116); details: COS7-hLAP1 lysate binding, 635 nm fluorescence, higher = more signal
Chain of Torsin-1A-interacting protein 1 (Homo sapiens) (Q5JTV8 whole entry, looked up): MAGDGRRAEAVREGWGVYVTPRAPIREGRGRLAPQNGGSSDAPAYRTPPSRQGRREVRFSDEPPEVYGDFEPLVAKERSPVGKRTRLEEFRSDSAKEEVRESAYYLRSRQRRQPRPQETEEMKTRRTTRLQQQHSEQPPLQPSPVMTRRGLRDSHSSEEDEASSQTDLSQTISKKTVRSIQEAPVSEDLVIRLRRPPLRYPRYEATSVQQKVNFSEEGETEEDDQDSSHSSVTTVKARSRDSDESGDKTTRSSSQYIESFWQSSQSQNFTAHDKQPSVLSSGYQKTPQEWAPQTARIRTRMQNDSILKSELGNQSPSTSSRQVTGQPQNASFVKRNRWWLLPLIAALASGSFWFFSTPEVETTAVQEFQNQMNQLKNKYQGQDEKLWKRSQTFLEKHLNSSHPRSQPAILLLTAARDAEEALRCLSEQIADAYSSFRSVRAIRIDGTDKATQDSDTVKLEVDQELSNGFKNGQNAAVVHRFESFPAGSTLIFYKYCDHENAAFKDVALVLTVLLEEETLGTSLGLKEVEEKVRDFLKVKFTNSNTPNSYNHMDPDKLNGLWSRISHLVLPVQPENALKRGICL

[10] = target: Alpha-bungarotoxin (Bungarus multicinctus) (UniProt P60615); experiment: alpha-bungarotoxin binders on microarray, profiling panel, artefact control for SMM control protein annotation, biochemical, small-molecule microarray, Alexa647 label, 635/667 nm fluorescence (AID 1117); details: alpha-BTX-A647 binding fluorescence, higher = more signal
Chain of Alpha-bungarotoxin (Bungarus multicinctus) (P60615 whole entry, looked up): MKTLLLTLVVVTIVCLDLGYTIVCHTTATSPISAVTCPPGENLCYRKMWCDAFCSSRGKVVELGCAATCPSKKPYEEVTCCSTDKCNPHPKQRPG

Albumin (Bos taurus) = Albumin (Bos taurus) (UniProt P02769); experiment: bovine serum albumin binders on microarray, profiling panel, artefact control for SMM control protein annotation, biochemical, small-molecule microarray, Alexa647 label, 635/667 nm fluorescence (AID 1118); details: BSA-A647 binding, fluorescence 635 nm, higher = more signal;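 further: score merges 667 nm emission intensity and signal-to-noise per printed compound spot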
Chain of Albumin (Bos taurus) (P02769 whole entry, looked up): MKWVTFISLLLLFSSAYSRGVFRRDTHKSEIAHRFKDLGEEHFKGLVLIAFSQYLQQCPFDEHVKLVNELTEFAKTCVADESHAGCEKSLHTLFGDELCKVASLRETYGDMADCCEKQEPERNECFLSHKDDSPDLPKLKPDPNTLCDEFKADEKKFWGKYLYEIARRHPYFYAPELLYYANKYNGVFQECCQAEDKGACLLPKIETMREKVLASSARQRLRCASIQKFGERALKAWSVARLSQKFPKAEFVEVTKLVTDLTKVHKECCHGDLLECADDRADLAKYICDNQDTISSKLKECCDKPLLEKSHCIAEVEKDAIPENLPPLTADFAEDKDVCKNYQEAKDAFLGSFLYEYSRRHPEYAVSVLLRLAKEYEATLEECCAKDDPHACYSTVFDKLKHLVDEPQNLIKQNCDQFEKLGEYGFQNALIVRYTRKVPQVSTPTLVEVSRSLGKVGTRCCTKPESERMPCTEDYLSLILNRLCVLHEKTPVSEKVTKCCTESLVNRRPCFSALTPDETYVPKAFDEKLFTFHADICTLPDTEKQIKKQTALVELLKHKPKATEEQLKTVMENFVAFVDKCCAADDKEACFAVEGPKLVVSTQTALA

[11] = small-molecule microarray binders of probe aXIP, primary screen, biochemical, NeuroSMM set, 635/667 nm fluorescence (AID 1119); details: higher = more signal, called active from +8 up or from −8 down;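 further: probe is the protein aXip251-270 applied at 1 µg/mL to compound-printed slides; binding of probe to printed compounds measured as 667 nm fluorescence plus signal to noise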
[12] = small-molecule binders of probe aNOTCH3, primary screen, biochemical, small-molecule microarray, 635/667 nm fluorescence (AID 1120); details: higher = more signal;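 further: probe is a biotin-tagged antibody raised against NOTCH3 rather than NOTCH3 protein; score merges spot fluorescence near 667 nm with spot signal to noise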
[13] = small-molecule binders of probe aNOTCH2, primary screen, biochemical, small-molecule microarray, 635/667 nm fluorescence (AID 1121); details: higher = more signal;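 further: score merges feature fluorescence read at 667 nm with its signal to noise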
[14] = target: Carbonic anhydrase 2 (Homo sapiens) (UniProt P00918); experiment: CAII small-molecule binders, profiling panel, biochemical, small-molecule microarray, Alexa647-labelled CAII (AID 1122); details: CAII-A647 binding fluorescence, higher = more signal
[15] = COS7 lysate on small-molecule microarray, probe aHis, 635 nm (AID 1123); details: COS7 cell lysate, fluorescence, higher = more signal;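 further: z-score combines 667nm fluorescence intensity with signal-to-noise per printed compound spot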
[16] = compound binding in COS7 lysate, probe aLAP1, primary screen, cell lysate, small-molecule microarray (AID 1124); details: probe aLAP1, fluorescence, higher = more signal;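 further: lysate comes from COS7 cells expressing LAP1 and is applied at 0.3 µg/mL; score merges spot fluorescence near 667 nm with signal-to-noise over triplicate slides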
Sam68 (KHDRBS1) = experiment: Sam68 small-molecule binders, primary screen, biochemical, small-molecule microarray, 635 nm fluorescence (AID 1125); details: small-molecule microarray binding, higher = more signal;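 further: score merges 667 nm channel intensity with signal to noise over triplicate slides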
[17] = tested on: Chordin-like protein 2 (CHRDL2); experiment: CHRDL2 small-molecule binders, primary screen, biochemical, small-molecule microarray, 635 nm fluorescence (AID 1126); details: small-molecule microarray binding, fluorescence 635 nm; higher = more signal;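 further: printed compound slides probed with Chrdl2 protein at 4 µg/mL for 1 h at 4 C; score merges 667 nm emission intensity with signal to noise over three replicate slides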
[18] = target: Concanavalin-A (Canavalia ensiformis) (UniProt P02866); experiment: ConA small-molecule binders, primary screen, artefact control for SMM control protein annotation, biochemical, small-molecule microarray, Alexa647 label, 635 nm (AID 1127); details: ConA-A647 binding fluorescence, higher = more signal;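 further: z combines 667 nm emission intensity with signal-to-noise across three replicate slides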
Chain of Concanavalin-A (Canavalia ensiformis) (P02866 whole entry, looked up): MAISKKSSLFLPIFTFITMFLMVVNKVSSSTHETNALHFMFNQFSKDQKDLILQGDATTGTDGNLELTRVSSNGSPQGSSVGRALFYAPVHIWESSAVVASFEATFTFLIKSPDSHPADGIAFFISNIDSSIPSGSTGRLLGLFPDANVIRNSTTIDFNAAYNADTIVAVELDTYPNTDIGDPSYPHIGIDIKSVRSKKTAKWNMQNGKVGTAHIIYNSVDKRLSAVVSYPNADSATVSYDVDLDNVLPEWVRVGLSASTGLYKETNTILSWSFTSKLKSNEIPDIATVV

Row | Structure (SMILES) | composite z-score [1] | z-score [2] | composite z-score [3] | composite z-score [4] | composite z-score [5] | composite z-score [6] | composite z-score [7] | composite z-score [8] | composite z-score [9] | composite z-score [10] | composite z-score (Albumin (Bos taurus)) | composite Z-score [11] | composite z-score [12] | composite z-score [13] | composite z-score [14] | composite z-score [15] | composite z-score [16] | composite z-score (Sam68 (KHDRBS1)) | composite z-score [17] | composite z-score [18]
1 | COC(=O)C1(Cc2ccccc2)C=C2C(=C(C)C(=O)C2C)CN1 (stereo not given) | -0.706 | 0.0597 | -0.479 | 1.92 | 0.536 | -0.0644 | -0.0035 | 1.68 | 1.8 | 0.242 | -0.0396 | 0.877 (inactive) | 0.0203 | 0.197 | 0.742 | 2.62 | 0.578 | -0.674 | 0.46 | -0.634
2 | COC(=O)[C@]1(Cc2ccccc2)N=C(c2ccc(OCCCO)cc2)O[C@@H]1c1ccccc1CN=[N+]=[N-] | 1.37 | -3.37 | -0.383 | 0.63 | -0.293 | -0.0944 | 0.0796 | 0.537 | 1.11 | 1.01 | -0.847 | 0.384 (inactive) | 0.0259 | -0.0017 | 0.403 | 1.98 | -0.0103 | 0.745 | 0.214 | 0.656
3 | CCOC(=O)c1cn(C[C@H](Cc2ccccc2)NC(=O)N[C@H](CO)CCc2oc(C(C)=O)c(C(=O)OC)c2C(=O)OC)nn1 | 1.39 | 0.404 | 0.896 | -0.0815 | -0.471 | -0.0816 | -0.0553 | -0.158 | 0.866 | 0.491 | 0.576 | 0.511 (inactive) | 0.269 | -0.123 | 0.443 | 1.57 | 0.131 | 1.3 | 1.17 | 0.883
4 | CCCNC(=O)[C@@]1(Sc2ccc(C)cc2)CC(=O)N(Cc2ccccc2Cl)[C@@H]1c1ccc(CO)cc1I | 0.135 | -2.17 | -1.4 | 0.284 | 0.321 | -0.129 | -0.132 | 1.91 | -0.0631 | 0.461 | -0.266 | -0.588 (inactive) | 0.965 | -0.0836 | 0.529 | 0.649 | -0.0685 | -0.169 | -1.56 | 0.0737
5 | CO[C@H]1O[C@H](CO)[C@@H](OC(=O)Nc2ccc3c(c2)OCO3)[C@H](OC(=O)Nc2ccccc2-c2ccccc2)[C@H]1OC(=O)Nc1ccccc1-c1ccccc1 | 1.08 | -3.79 | -0.0829 | 1.54 | -0.243 | 0.288 | -0.273 | 0.747 | 2.06 | 0.557 | 0.287 | 0.0432 (inactive) | 0.214 | 0.084 | 0.687 | 2.27 | 0.869 | 1.29 | -0.162 | 1.03
6 | COC(=O)[C@H](Cc1ccc(O)cc1)N[C@@H](/C=C/C1CC1)[C@H](O)Cc1ccccc1 | -0.367 | -1.06 | -0.0158 | -0.851 | -0.929 | -0.15 | -0.214 | -0.321 | 0.108 | -0.22 | -0.394 | -0.414 (inactive) | -0.127 | -0.172 | -0.231 | -0.635 | -0.125 | 0.0476 | 0.202 | -0.407
7 | C=C(COC)C(=O)CC[C@@H](OC(=O)c1ccccc1-c1ccccc1C(=O)O)c1ccc(OCCO)cc1 | -0.0675 | -1.88 | 0.079 | -0.601 | -0.942 | -0.145 | -0.304 | 0.338 | 1.21 | -0.0978 | -0.238 | 0.081 (inactive) | -0.0491 | -0.154 | 0.784 | 0.113 | 0.238 | 0.576 | 0.319 | -0.0355
8 | C=C(CCCC)/C(=C/C[C@H](OC(=O)c1ccncc1)c1cccc(OCCO)c1)c1cnc2ccccc2c1 | 1.39 | -2.46 | 0.354 | 0.0734 | -0.731 | -0.0459 | -0.0035 | -0.0496 | -0.064 | 0.551 | 0.677 | -0.12 (inactive) | 0.211 | -0.0649 | 0.861 | 1.17 | 0.423 | 1.26 | 0.51 | 0.831
9 | CCCCC(O)C1C=CC2C(=O)N(c3ccccc3)C(=O)C2N1Nc1ccccc1 (stereo not given) | 1.24 | -0.375 | -0.484 | 1.14 | 1.06 | 0.0153 | 0.232 | 0.331 | 0.721 | 1.45 | 0.901 | -0.539 (inactive) | 0.0248 | -0.0596 | 0.0784 | 2.59 | -0.0672 | 0.576 | -1.17 | 0.557
10 | COC(=O)C(CC#Cc1ccc2c(c1)[C@]1(C(=O)N2)[C@H](C(=O)NC[C@H](O)c2ccccc2)[C@H]2C(=O)O[C@H](c3ccccc3)[C@H](c3ccccc3)N2[C@@H]1c1ccccc1OCCO)C(=O)OC | 1.45 | -1.92 | 0.441 | 0.413 | -0.0643 | -0.1 | -0.167 | 0.149 | 1.67 | 1.61 | -0.119 | -0.154 (inactive) | 0.0779 | -0.115 | 0.376 | 2.14 | 0.298 | 1.25 | 0.557 | 1.01
11 | CC(C)C[C@@H]1NC(=O)[C@@H]2C[C@H](C(=O)NCCCCCCNC(=O)CS)[C@H](c3cccc(OCCO)c3)N2C1=O | 1.47 | -0.319 | 0.622 | 1.03 | 0.264 | 0.0375 | 0.0611 | -0.0172 | 1.06 | 2.02 | -0.256 | 0.491 (inactive) | 0.248 | -0.123 | 0.228 | 1.94 | 0.252 | 1.29 | 1.36 | 0.862
12 | NC(=O)N1C(=O)C2C(C1=O)C1C=C(CCCO)C2C(c2ccc(CN3CCCC3)cc2)N1Cc1sc2ccccc2c1Cl (stereo not given) | 0.53 | -2.9 | -0.292 | 0.302 | 0.424 | -0.0735 | -0.0146 | -0.342 | -0.218 | 0.187 | 0.492 | -1.02 (inactive) | 0.124 | -0.258 | 0.832 | 0.712 | 0.242 | -0.0045 | -0.352 | 0.271
